ALDH1A1 inh: qHTS Assay for Inhibitors of Aldehyde Dehydrogenase 1 (ALDH1A1). Purified ALDH1A1, NADH fluorescence, propionaldehyde substrate. Aldehyde dehydrogenase 1A1 (Homo sapiens), P00352. actives 7.3% (n = 220,000). Potency, µM (top dose mostly 75.3 µM), for inactives: at the top dose activity, negative = inhibition, most hits filed as inhibitors. AID 1030, 2008; active means well fitted inhibition curve with a large enough effect, not every such curve was filed as active; inconclusive means small, poorly fitted or top-dose-only effect, or another doubt; inactive means no such curve, though single readings can be large or run the other way;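 further: plate controls were no enzyme wells and a reference inhibitor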
Target sequence (P00352 whole entry, looked up): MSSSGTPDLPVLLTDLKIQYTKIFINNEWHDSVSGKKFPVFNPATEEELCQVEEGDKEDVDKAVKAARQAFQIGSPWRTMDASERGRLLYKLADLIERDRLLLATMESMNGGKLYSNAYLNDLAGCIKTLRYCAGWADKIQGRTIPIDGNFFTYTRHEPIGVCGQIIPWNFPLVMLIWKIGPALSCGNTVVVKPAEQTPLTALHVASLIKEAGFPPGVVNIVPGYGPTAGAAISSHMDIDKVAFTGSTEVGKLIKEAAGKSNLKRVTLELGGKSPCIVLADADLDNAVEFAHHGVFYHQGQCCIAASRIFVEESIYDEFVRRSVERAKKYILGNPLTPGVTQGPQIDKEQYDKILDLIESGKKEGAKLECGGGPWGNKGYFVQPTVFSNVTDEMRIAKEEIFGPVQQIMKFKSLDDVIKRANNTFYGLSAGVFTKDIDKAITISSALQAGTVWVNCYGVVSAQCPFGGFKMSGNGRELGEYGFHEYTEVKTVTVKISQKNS
Gal4-VP16 FLuc: VP16 counterscreen qHTS for inhibitors of ROR gamma transcriptional activity; Drosophila S2 Gal4-VP16 UAS-luciferase, luminescence, 20 h; Potency, µM (doses to about 53.6 µM), inactives show at the top dose activity, negative = inhibition, usual class: inhibitors; actives 3.5% (n = 310,000); AID 2546, 2010;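 further: Gal4-VP16 expression switched on by copper sulfate through the metallothionein promoter; nearly all actives have a fitted effect of over 50% in size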
RORg inh: qHTS for inhibitors of ROR gamma transcriptional activity; actives 5.4% (n = 310,000); Potency, µM (series often up to 53.6 µM), for the others: top-dose activity change, negative = inhibition, hits mostly inhibitors; Nuclear receptor ROR-gamma (Mus musculus), P51450; AID 2551, 2010; Drosophila S2 Gal4-RORgamma UAS-luciferase reporter, 20 h; further: nearly all actives have a fitted effect of over 60% in size
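Drosophila Schneider cells stably carrying a metallothionein-driven Gal4 DBD–ROR gamma fusion and a UAS-Photinus luciferase reporter were exposed to compound for 1 hr, then induced with copper sulfate (700 uM final) for 20 hr at ambient temperature before luminescence reading.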
Sfp inh: qHTS Assay for Inhibitors of Bacillus subtilis Sfp phosphopantetheinyl transferase (PPTase) | 4'-phosphopantetheinyl transferase ffp (Bacillus subtilis), Q9F4F7 | Biochemical Sfp PPTase activity, qHTS | Potency, µM, inactives show largest response in the series, negative = inhibition, usual class: inhibitors | actives 3.5% (n = 310,000) | AID 1490, 2009;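 further: the enzyme is Sfp with the accession as filed and its product quenches rhodamine fluorescence; 0% = enzyme reaction without inhibitor and -100% = no enzyme wells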
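Fluorescence-quenching assay with 15 nM Sfp, 5 uM rhodamine-CoA and 12.5 uM BHQ-2-labelled ybbR peptide in pH 7.6 Hepes/MgCl2 buffer. Enzyme was pre-incubated with compound for 15 min at room temperature. Rate was taken from the 30-min fluorescence change (525/598 nm).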
PLK1 PBD inh: qHTS for Inhibitors of PLK1-PDB (polo-like kinase 1 - polo-box domain): Primary Screen | Serine/threonine-protein kinase PLK1 (Homo sapiens), P53350 | Plk1 PBD binding of FITC phosphopeptide, fluorescence polarization | Potency, µM, inactives show max response, negative = inhibition, hits mostly inhibitors | actives 2.8% (n = 360,000) | AID 720504, 2013; further: series mostly up to about 57 µM; nearly all actives have a fitted effect of over 65% in size
Numbers without * were called inactive; ? = inconclusive; / = no result shown; [ ] = another dose, or the depositor's remark. Compounds with a hit are over-represented: about 12% of the library has one in this group of screens. Unless noted, the call rests on the fitted dose curve; in most records, active means well fitted curve in the direction sought with a large enough effect; inconclusive means small, poorly fitted or top-dose-only effect, or another doubt; inactive means no such curve, though single readings can be large; an effect the other way counts as inactive or inconclusive. Unless noted, on the % scale 0 is the no-effect control and ±100 the full control effect; potency means the concentration at half of the fitted maximal effect.

SMILES	ALDH1A1 inh	Gal4-VP16 FLuc	RORg inh	Sfp inh	PLK1 PBD inh
C[C@H]1CC[C@@]2(NC1)O[C@@H]1C[C@H]3[C@@H]4CC[C@@H]5C[C@@H](O)CC[C@@]5(C)[C@@H]4CC[C@]3(C)[C@@H]1[C@@H]2C	?	4.4%[17 µM]	-25.8%[16.9 µM]	16.7%	/
[O-][Cl+]O	3.3%	-12.5%	-10.7%	/	/
CC(=O)Oc1ccc(/C=C/c2cc(OC(C)=O)cc(OC(C)=O)c2)cc1	-5.5%	?	3.98µM*	19.5%	/
CCOC(=O)C1OC1(C)c1ccccc1 (stereo not drawn)	-2.7%	-4.0%	2.1%	/	/
BrCC(Br)(Br)Br	2µM*	3.1%	-10.0%	/	-24.8%
C#CCOc1ccc(OC)cc1C(c1c(C)[nH][nH]c1=O)c1c(C)[nH][nH]c1=O	/	-2.4%	0.8%	-2.6%	21.2µM*
Clc1cccc(/C=N\Nc2nccs2)c1	0.8%	?	11.2µM*	-3.6%	?
Cc1cc(OCC(=O)N2CCN(CC(=O)N3CCOCC3)CC2)c(C(C)C)cc1Cl	/	/	/	/	-13.7%
Cc1sc2c(c1C)C(c1cccs1)=NCC(=O)N2CC(=O)NCc1cccs1	-11.2%	-23.0%	27.9%	-1.0%	-3.6%
COc1ccc(N/N=C/c2c(O)n(-c3cccc(C)c3)c(=O)[nH]c2=O)cc1	3.16µM*	2.9%	3.9%	-26.7%	-12.8%
Cc1cccc(OCC(=O)N2CCN(Cc3cccnc3)CC2)c1	-8.0%	15.7%	16.7%	10.2%	11.3%
O=C(NC1CCCCC1)c1cn(CCN2CCOCC2)c2cc(Cl)ccc2c1=O	/	-7.8%	-10.4%	3.3%	/
c1ccc(N2CCC3(CCNCC3)CC2)cc1	-17.6%	3.4%	-14.2%	?	/
CCOC(=O)CC(NC(=O)C(Cc1ccc(N(CCCl)CCCl)cc1)NC(C)=O)C(=O)OCC (stereo not drawn)	25.1µM*	-3.1%	31.6%	79.4µM*	5.97µM*
O=C(C1CC(=O)N(C2CCCCCCC2)C1)N1CCC2(CC1)OCCO2 (stereo not drawn)	25.1µM*	-3.9%	21.1%	-4.4%	-7.2%
COc1ccc(N2C(=O)NC(=O)/C(=C/c3cccc(OC(=O)c4cccs4)c3)C2=O)cc1Cl	?	13.8%	-4.2%	?	18.9µM*
COc1ccc(N/N=C/c2c(O)n(-c3ccc(C)c(C)c3)c(=O)[nH]c2=O)cc1	1.58µM*	-7.3%	13.8%	-25.1%	?
C/C(=C\c1csc(C)n1)[C@@H]1C[C@@H]2O[C@]2(C)CCC[C@H](C)[C@H](O)[C@@H](C)C(=O)C(C)(C)[C@@H](O)CC(=O)O1	/	?	-4.0%	13.3%	/
C#CCOc1cc(C2C3=C(COC3=O)Nc3cc4c(cc32)OCO4)ccc1OC (stereo not drawn)	?	-0.9%	-19.8%	25.1%	-12.2%
O=C(Cc1coc2cc3c(cc12)CCC3)OCC(=O)N1CCCC1=O	-5.8%	?	-30.5%	2.2%	-3.7%
CN1CCCC2(CCN(C(=O)Oc3ccccc3)CC2)C1	-4.1%	-4.4%	2.6%	5.4%	/
O=NN(CCO)CCO	?	-3.0%	0.8%	/	/
C[C@H](N)Cc1cnc[nH]1	-2.6%	-12.2%	-16.6%	6.1%	/
CNC(=O)COC(=O)c1ccc(-c2nc3ccccc3s2)s1	?	0.316µM*	0.501µM*	19.1%	-3.4%
COc1ccccc1N1C(=O)NC(=O)/C(=C/c2ccc3c(c2)Cc2ccccc2-3)C1=O	?	?	-33.1%	50.1µM*	5.32µM*
SMILES	ALDH1A1 inh	Gal4-VP16 FLuc	RORg inh	Sfp inh	PLK1 PBD inh
COc1cc(/C=C2/C(=O)N(c3ccccc3)N=C2C)ccc1OS(=O)(=O)c1ccccc1	?	?	?	-22.4%	/
CC(=O)Oc1c2c(c(CC=C(C)C)c3c1C(=O)C1=CC4CC5C(C)(C)OC(C/C=C(\C)C(=O)O)(C4=O)[C@]15O3)OC(C)(CCC=C(C)C)C=C2 (stereo partly drawn)	?	?	3.55µM*	25.1µM*	/
CCOc1cc(C=C2C(=O)NC(=O)NC2=O)ccc1OCC(=O)N1CCOCC1	35.5µM*	4.2%	-2.5%	?	?
CN(C)c1ccc(/C=C/[N+](=O)[O-])cc1	?	12.6µM*	11.2µM*	-8.7%	-3.7%
Cc1noc(C)c1C(=O)N1CCC[C@@]2(CCN(CC(C)C)C2)C1	-6.7%	-5.7%	1.1%	24.1%	/
Cc1ccc(C(=O)N[C@@H](C)CN2C3=NC[C@H](Cc4ccccc4)N3C[C@H]2Cc2ccc(O)cc2)cc1Br	/	-1.3%	-5.2%	56.2µM*	-13.7%
Cn1c(O)c(/C=N/NC(=O)c2ccncc2)c(=O)[nH]c1=S	?	-1.1%	-3.1%	-12.5%	4.2%
Cc1cccc(-n2c(O)c(/C=N/Nc3nc4c(c(=O)n(C)c(=O)n4C)n3C)c(=O)[nH]c2=S)c1	10µM*	1.8%	-25.5%	56.2µM*	?
O=[N+]([O-])c1ccccc1O	15.8%	-7.4%	-13.0%	/	/
CCN(CC)CCO[C@H]1CC[C@@]2(C)C(=CC[C@@H]3[C@H]2CC[C@]2(C)C(=O)CC[C@H]32)C1	-6.3%	-2.0%	0.5%	10.5%	/
COC(=O)NC/C=C\c1nc(CC/C=C\C(=O)O[C@H]2C[C@H]3CC(=O)O[C@@H](/C=C\CC(C)C)C[C@@H]4CC[C@H](C)[C@H](C[C@@H](OC)C[C@H](C2)O3)O4)co1	-2.4%[13.5 µM]	?	0.0056µM*	5.8%	/
NNc1ccccc1	-13.7%	1.7%	1.1%	-14.1%	/
c1csc(CN2CCC3(CCNCC3)CC2)n1	3.2%	5.8%	-4.8%	-6.0%	/
CN1CCN(C(=O)COc2ccc(S(=O)(=O)NCc3ccccc3)cc2Cl)CC1	0.0%	3.2%	5.2%	2.4%	-7.8%
Cc1ccc2c(c1)CC1(CN2C)C(=O)NC(=O)N(CCC2=CCCCC2)C1=O (stereo not drawn)	3.55µM*	-1.1%	36.5%	-20.8%	-19.0%
O=C(O)C(C(=O)O)P(=S)(S)c1ccccc1 (stereo not drawn)	8.3%[13.5 µM]	/	/	/	/
CCOP(=O)(OCC)C(=Cc1cc(C(C)(C)C)c(O)c(C(C)(C)C)c1)P(=O)(OCC)OCC	/	-10.8%	?	-10.2%	/
O=Cc1ccccc1	3.16µM*	2.0%	-10.3%	/	/
O=C(Cn1cc(C=C2C(=O)NC(=O)NC2=O)c2ccccc21)NCC1CCCO1 (stereo not drawn)	/	2.9%	3.2%	7.9%	?
O=C1NC(=O)N(c2ccc3c(c2)OCO3)C(=O)/C1=C/c1ccsc1	?	-8.5%	1.3%	39.8µM*	7.52µM*
Cc1ccccc1-n1c(O)c(/C=N/Nc2nc3c(c(=O)n(C)c(=O)n3C)n2C)c(=O)[nH]c1=S	12.6µM*	-6.8%	-6.0%	50.1µM*	-9.0%
Oc1cc(Cl)cc(Cl)c1Cl	?	-22.7%	?	/	-5.6%
CC(=O)N1CCN(CC(=O)Nc2ccc(C#N)c(Cl)c2)CC1	1.2%	-26.8%	?	8.8%	3.3%
CN1C(=O)C(=Cc2ccccc2Oc2ccc(Cl)cc2)C(=O)N(C)C1=O	?	-1.6%[0.365 µM]	?	?	4.74µM*
CCOC(=O)c1ccc(N2C(=O)CC(N3CCC(O)(c4ccc(Br)cc4)CC3)C2=O)cc1 (stereo not drawn)	1.58µM*	-5.0%	-5.2%	6.3%	0.4%
C#C[C@]1(O)CC[C@H]2[C@@H]3CCC4=CC(=O)CCC4(C)[C@H]3CCC21C (stereo partly drawn)	5.4%	4.0%	-15.7%	29.6%	/
CN1C(=O)C(=Cc2ccc(N3CCOCC3)o2)C(=O)N(C)C1=S	2.0%	-0.2%	-6.8%	6.4%	65.1%

Screens: PubChem, National Center for Advancing Translational Sciences (NCATS)
